HT1080 IDH1KD tx – toxicity to HT-1080 IDH1 knockdown cells (counter line); HT-1080 IDH1 knockdown viability, ATP luminescence, 48 h; Potency, µM (series often up to 46.1 µM), for inactives: at the highest dose activity, negative = toxicity, usual class: cytotoxic; actives 2% (n = 360,000); AID 686971;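 also: potency is read from the fitted curve at half-maximal effect; 0% = DMSO wells and -100% = cell-free medium wells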
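CellTiter-Glo luminescence after 48 h compound exposure at 37 degrees C of IDH1-knockdown HT-1080 cells in 5% FBS RPMI. %Activity scaled between DMSO wells and cell-free media wells, with curves fitted and assigned curve classes.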
IL-1B inflam inh – inhibitors of inflammasome signaling (IL-1 beta secretion); THP-1 LPS/ATP IL-1B secretion, AlphaLISA, 16 h; stronger effect = lower value; activity change, % at 57.5 µM; actives 4.7% (n = 360,000); AID 743279; in the data active = activity change below about -50%; inconclusive = mostly about -30% to -49%
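THP-1 cells pretreated 1 hr with compounds (up to 57.5 uM final), then stimulated with LPS (250 ng/mL final) plus ATP (1.25 mM final); secreted IL-1B measured by AlphaLISA after 16 hr, decreased signal indicating inhibition.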
HT1080NT lethal – kills 2HG-producing HT-1080-NT fibrosarcoma cells. HT-1080-NT fibrosarcoma viability, CellTiter-Glo ATP luminescence, 48 h. Potency, µM (top dose mostly 46.1 µM), inactives show at the highest dose activity, negative = less viability, most hits filed as cytotoxic. actives 1.6% (n = 360,000). AID 686970;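 also: NT is the 2HG producing partner of a matched IDH1 knockdown line; potency is read from the fitted curve at half-maximal effect; 0% = DMSO-treated cells and -100% = media-only wells without cells; nearly all actives have a fitted effect of over 55% in size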
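Fibrosarcoma NT cells, 750 per well in 5% FBS RPMI, were exposed to compound for 48 hours. Viability: CellTiter-Glo luminescence.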
TDP1 cell CPT – growth inhibition of DT40 Tdp1-/-;hTDP1 cells with camptothecin (screen for TDP1 inhibitors); actives 12% (n = 420,000); AID 686979; chicken DT40 Tdp1-/-;hTDP1 cells + 20 nM CPT, ATP luminescence, 48 h; Potency, µM (doses to about 46.2 µM), inactives show top-dose activity change, negative = growth inhibition, actives largely listed as inhibitors; also: potency is read from the fitted curve at half-maximal effect; nearly all actives have a fitted effect of over 55% in size
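Cell growth measured by CellTiter-Glo luminescence after a minimum 48 h, 37 C compound exposure with 20 nM CPT in Tdp1-knockout DT40 cells stably expressing hTDP1, seeded 400/well; qHTS titration format.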
uPA surface inh – blocks generation of uPA at the cell surface. cell surface uPA generation assay, qHTS. Potency, µM (top dose mostly 38.3 µM), inactives show at the highest dose activity change, negative = inhibition, usual class: inhibitors. actives 0.31% (n = 330,000). AID 540303; active = well fitted inhibition curve with a large enough effect; inconclusive = small, poorly fitted or top-dose-only effect; inactive = no such curve, though single readings can be large or run the other way; tested in mouse RAW 264.7 cells; also: potency is read from the fitted curve at half-maximal effect; nearly all actives have a fitted effect of over 55% in size
TDP1 cell noCPT – qHTS for Inhibitors of human tyrosyl-DNA phosphodiesterase 1 (TDP1): qHTS in cells in absence of CPT. DT40 Tdp1-/- hTDP1 cells, no CPT, ATP luminescence, 48 h. Potency, µM (series often up to 46.2 µM), inactives show at the top dose activity change, negative = growth inhibition, usual class: inhibitors. actives 15% (n = 420,000). AID 686978, 2013; also: potency is read from the fitted curve at half-maximal effect; nearly all actives have a fitted effect of over 55% in size
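Seeded 400 DT40-hTDP1 cells/well (vehicle DMSO, no 20 nM CPT); pinned compounds; ≥48 hr at 37 °C; CellTiter-Glo luminescence as viability measure.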
Numbers without * were called inactive. Rows were chosen to be rich in hits. Some 19% of all compounds tested hit in one or more screens of this group. Unless noted, calls follow the shape of the dose curve; as a rule, active = well fitted curve in the direction sought with a large enough effect; inconclusive = small, poorly fitted or top-dose-only effect, or another doubt; inactive = no such curve, though single readings can be large; an effect the other way counts as inactive or inconclusive. Unless noted, % is scaled to controls: 0 for no effect and ±100 for the full control effect.

`COc1ccc(OC)c(/C=C/C(=O)N(C)CC(=O)Nc2cc(C)ccc2C)c1` gave HT1080 IDH1KD tx 9%, IL-1B inflam inh -1, HT1080NT lethal 7%, TDP1 cell CPT -16%, uPA surface inh -1% and TDP1 cell noCPT inconclusive.
`CN1/C(=C\C(=O)COC(=O)c2ccco2)C(C)(C)c2ccccc21` gave HT1080 IDH1KD tx 6%, IL-1B inflam inh 23, HT1080NT lethal -1%, TDP1 cell CPT inconclusive, uPA surface inh -12% and TDP1 cell noCPT inconclusive.
For COCCn1c(C)cc(O)c(C(c2ccccc2OC)N2CCN(c3ccccc3)CC2)c1=O (configuration not stated) the results were TDP1 cell CPT -17% and TDP1 cell noCPT -5%.
`CCN(CC)c1ccc(S(=O)(=O)N2CCOCC2)cc1NC(=O)CSc1ccccc1` gave HT1080 IDH1KD tx -13%, IL-1B inflam inh -13, HT1080NT lethal -2%, TDP1 cell CPT 16µM*, uPA surface inh 4% and TDP1 cell noCPT inconclusive.
Screening O=[N+]([O-])c1ccc2nc(-c3ccccc3)n(OCc3ccc(Cl)cc3)c2c1 returned HT1080 IDH1KD tx -17%, IL-1B inflam inh 4, HT1080NT lethal -24%, TDP1 cell CPT 15µM*, uPA surface inh 3% and TDP1 cell noCPT 9.2µM*.
Nc1[nH]c(=S)nc2nnsc12 was read as TDP1 cell CPT 11µM* and TDP1 cell noCPT 11µM*.
COc1ccc(N(CC(=O)N2CCN(c3cccc(Cl)c3)CC2)S(=O)(=O)c2c(C)noc2C)cc1 was read as HT1080 IDH1KD tx -8%, IL-1B inflam inh -13, HT1080NT lethal 0%, TDP1 cell CPT 16µM*, uPA surface inh -18% and TDP1 cell noCPT 18µM*.
`O=C(COc1ccc(-c2ccccc2)cc1)N1CCN(S(=O)(=O)Cc2ccccc2)CC1` gave HT1080 IDH1KD tx inconclusive, IL-1B inflam inh 22, HT1080NT lethal -23%, TDP1 cell CPT 23µM*, uPA surface inh -9% and TDP1 cell noCPT 15µM*.
Screening CCOc1cc(/C=N/NC(=O)CNc2cccc(C)c2)ccc1OC(=O)c1ccccc1 returned HT1080 IDH1KD tx -1%, IL-1B inflam inh -7, HT1080NT lethal -1%, TDP1 cell CPT inconclusive, uPA surface inh -1% and TDP1 cell noCPT 18µM*.
For COc1ccc(/C=C/C(=O)OCC(=O)NC2CCS(=O)(=O)C2)cc1 (configuration not stated) the results were HT1080 IDH1KD tx -4%, IL-1B inflam inh -6, HT1080NT lethal -6%, TDP1 cell CPT 0%, uPA surface inh -11% and TDP1 cell noCPT -21%.
Screening Cc1ccc(C(=O)c2cn(Cc3cccc(C)c3)c3nc(C)ccc3c2=O)cc1 returned TDP1 cell CPT inconclusive and TDP1 cell noCPT 21µM*.
Screening O=C(COC(=O)/C=C/c1ccccc1[N+](=O)[O-])NNC(=O)c1ccc(F)cc1 returned HT1080 IDH1KD tx 1%, IL-1B inflam inh 16, HT1080NT lethal -1%, TDP1 cell CPT -3%, uPA surface inh -13% and TDP1 cell noCPT -1%.
O=C(Cn1c(=O)oc2cc(S(=O)(=O)N3CCCCC3)ccc21)N1CCc2ccccc21 was read as HT1080 IDH1KD tx -6%, IL-1B inflam inh 10, HT1080NT lethal -12%, TDP1 cell CPT -14%, uPA surface inh -1% and TDP1 cell noCPT -16%.
`Cc1nc(N2CCC(C)CC2)c2oc3ccccc3c2n1` gave HT1080 IDH1KD tx inconclusive, IL-1B inflam inh -15, HT1080NT lethal inconclusive, TDP1 cell CPT inconclusive, uPA surface inh -6% and TDP1 cell noCPT inconclusive.
`CCCOc1ccc(/C=C/c2c([N+](=O)[O-])c(=O)n(C)c(=O)n2C)cc1` gave HT1080 IDH1KD tx -10%, IL-1B inflam inh -77*, HT1080NT lethal 1%, TDP1 cell CPT -22%, uPA surface inh inconclusive and TDP1 cell noCPT -17%.
Cc1ccc(CCNC(=O)C2CCN(S(=O)(=O)c3ccc4c(c3)NC(=O)C(C)S4)CC2)cc1 (configuration not stated) was read as HT1080 IDH1KD tx inconclusive, IL-1B inflam inh -68*, HT1080NT lethal 0%, TDP1 cell CPT inconclusive, uPA surface inh -12% and TDP1 cell noCPT 18µM*.
O/N=C(/CBr)c1ccc2ccccc2c1 was read as TDP1 cell CPT 3% and TDP1 cell noCPT -30%.
`CCOC(=O)c1ccc(S(=O)(=O)N2CCN(C(=O)c3nn(C)c(=O)c4ccccc34)CC2)cc1` gave HT1080 IDH1KD tx 3%, IL-1B inflam inh 6, HT1080NT lethal 5%, TDP1 cell CPT -25%, uPA surface inh -1% and TDP1 cell noCPT inconclusive.
For CCOc1ccc(CNC(=O)c2sc3ncnc(N(C)C4CCCCC4)c3c2C)cc1 the results were TDP1 cell CPT 16µM* and TDP1 cell noCPT inconclusive.
Screening Cc1ccccc1Cn1nnc2c1C(=O)c1ccccc1C2=O returned HT1080 IDH1KD tx 23µM*, IL-1B inflam inh 0, HT1080NT lethal -9%, TDP1 cell CPT 8.2µM*, uPA surface inh -4% and TDP1 cell noCPT 6.5µM*.
`COc1cccc(/C=C2\SC(=S)N(CCC(=O)N3CCCCC3)C2=O)c1` gave HT1080 IDH1KD tx -1%, IL-1B inflam inh 0, HT1080NT lethal 0%, TDP1 cell CPT 6.5µM*, uPA surface inh -13% and TDP1 cell noCPT 4.1µM*.
Screening CCN(CC)/C(N)=N/c1nc(C)cc(C)n1 returned HT1080 IDH1KD tx -1%, IL-1B inflam inh 38, HT1080NT lethal 3%, TDP1 cell CPT 6%, uPA surface inh -6% and TDP1 cell noCPT 2%.
For CCCN(C(=O)c1cc2c(=O)oc3ccccc3c2s1)c1ccc(CC)cc1 the results were TDP1 cell CPT 3% and TDP1 cell noCPT 17%.
`COc1cc2nc(CSc3nc(-c4ccc(F)cc4)cs3)[nH]c(=O)c2cc1OC` gave HT1080 IDH1KD tx 1%, IL-1B inflam inh 11, HT1080NT lethal 10%, TDP1 cell CPT 15µM*, uPA surface inh 0% and TDP1 cell noCPT inconclusive.
Screening Cc1ccccc1CN1C(=O)c2ccccc2S(=O)(=O)c2ccc(C(=O)OCC3CCCO3)cc21 (configuration not stated) returned TDP1 cell CPT -7% and TDP1 cell noCPT -20%.
For COc1ccc(CNC(=O)CCSCc2cccc(Cl)c2)c(OC)c1 the results were HT1080 IDH1KD tx -1%, IL-1B inflam inh -8, HT1080NT lethal 0%, TDP1 cell CPT -25%, uPA surface inh 5% and TDP1 cell noCPT inconclusive.
Screening CC(C)S(=O)(=O)c1oc(-c2ccc(F)cc2)nc1S(=O)(=O)c1ccccc1 returned TDP1 cell CPT 0.73µM* and TDP1 cell noCPT 0.46µM*.
`C=CCOc1ccc(/C=C2/C(=O)ON=C2C)cc1OC` gave HT1080 IDH1KD tx -9%, IL-1B inflam inh -97*, HT1080NT lethal inconclusive, TDP1 cell CPT inconclusive, uPA surface inh 0% and TDP1 cell noCPT inconclusive.

Compound activity from PubChem.
